Test results as given in the supplement of paper PMC10498489.
Screen size: about 2,300 compounds; about 330 (14%) showed activity.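 The calls were made as follows: active = median modified Z-score above 1.96; inactive = 1.96 or below.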 Not all results are given here.

The compounds below were run on HepG2 Srxn1-GFP reporter cells (+30 nM CDDO-Me) (assay: Srxn1-GFP intensity median modified Z-score relative to plate median; higher = stronger NRF2 / oxidative stress reporter activation, active = hit call of the paper). Conditions: 10 µM; exposure time: 24h.
Outline: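 Values give the median, over replicates, of the modified Z-score of GFP intensity on each plate. HepG2 Srxn1-GFP BAC reporter cells were co-treated for 24 h with an NRF2 activator at 30 nM and compound at 10 μM (≤0.1% DMSO) in three replicate plates, then analysed per cell for cytoplasmic GFP on confocal images with at least 100 cells. Scaling used 1.4826 × median absolute deviation.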
For `OCCc1ccccc1` [euspeclibcmpd771], the “Srxn1-GFP intensity median modified Z-score” value was -0.962 (inactive). For `CC(C)C(N)C(=O)OCC(CO)OCn1cnc2c(=O)[nH]c(=N)[nH]c21` (stereo not drawn) [euspeclibcmpd624], the “Srxn1-GFP intensity median modified Z-score” value was -0.125 (inactive). In the case of `O=C1c2cccc(O)c2C(=O)c2c(O)cccc21` [euspeclibcmpd3], the “Srxn1-GFP intensity median modified Z-score” value is reported as 19.4 (active). In the case of `C=CC/C1=C\C(C)C[C@H](C)C[C@H](OC)[C@H]2O[C@@](O)(C(=O)C(=O)N3CCCCC3C(=O)O[C@H](/C(C)=C/C3CC[C@@H](O)[C@H](OC)C3)[C@H](C)[C@@H](O)CC1=O)[C@H](C)C[C@@H]2OC` (stereo partly drawn) [euspeclibcmpd642], the “Srxn1-GFP intensity median modified Z-score” value is reported as 0.0384 (inactive). In the case of `NC(O)=NO` [euspeclibcmpd156], the “Srxn1-GFP intensity median modified Z-score” value is reported as 0.197 (inactive). With `COc1ccc2oc(-c3ccccc3OC)cc(=O)c2c1` the “Srxn1-GFP intensity median modified Z-score” value was 0.553 (inactive). For `N=C(N)N` [euspeclibcmpd2417], the “Srxn1-GFP intensity median modified Z-score” value was -0.496 (inactive). For `CC(CS)C(=O)N1CCCC1C(=O)O` (stereo not drawn) [euspeclibcmpd337], the “Srxn1-GFP intensity median modified Z-score” value was -0.273 (inactive). For `NCCC[C@H](N)CC(=O)NC1CNC(=O)C([C@H]2C[C@H](O)NC(N)=N2)NC(=O)C(C=NC(N)=O)NC(=O)[C@H](CO)NC(=O)[C@H](CO)NC1=O` (stereo partly drawn) [euspeclibcmpd994], the “Srxn1-GFP intensity median modified Z-score” value was -0.33 (inactive). `COc1ccc2c(c1)O[C@H]1c3ccc(OC)cc3OC[C@@H]21` [euspeclibcmpd1733] was tested, and the “Srxn1-GFP intensity median modified Z-score” value was -0.45 (inactive). In the case of `COCCCOc1cc(C[C@@H](C[C@H](N)[C@@H](O)CC(C(=O)NCC(C)(C)C(N)=O)C(C)C)C(C)C)ccc1OC` (stereo partly drawn) [euspeclibcmpd873], the “Srxn1-GFP intensity median modified Z-score” value is reported as 0.194 (inactive). With `CC(C)(C)NC(=O)C1CCC2C3CCC4NC(=O)C=C[C@]4(C)C3CC[C@]12C` (stereo partly drawn) [euspeclibcmpd849] the “Srxn1-GFP intensity median modified Z-score” value was -0.292 (inactive). With `C=C[C@H]1C[N@]2CC[C@H]1C[C@@H]2[C@@H](O)c1ccnc2ccc(OC)cc12` [euspeclibcmpd2428] the “Srxn1-GFP intensity median modified Z-score” value was 1.98 (active). For `CC(C)COCC(CN(Cc1ccccc1)c1ccccc1)N1CCCC1` (stereo not drawn) [euspeclibcmpd972], the “Srxn1-GFP intensity median modified Z-score” value was -0.387 (inactive). `Cc1c[nH]c2ccccc12` [euspeclibcmpd1495] was tested, and the “Srxn1-GFP intensity median modified Z-score” value was 0.0463 (inactive). `N=C(N)NCC1COC2(CCCCC2)O1` (stereo not drawn) [euspeclibcmpd1929] was tested, and the “Srxn1-GFP intensity median modified Z-score” value was -0.0176 (inactive). In the case of `CCC(=O)c1ccc(O)cc1` [euspeclibcmpd1262], the “Srxn1-GFP intensity median modified Z-score” value is reported as 0.156 (inactive). `O=C(Oc1cc(O)cc2c1CC(OC(=O)c1cc(O)c(O)c(O)c1)C(c1cc(O)c(O)c(O)c1)O2)c1cc(O)c(O)c(O)c1` (stereo not drawn) [euspeclibcmpd1839] was tested, and the “Srxn1-GFP intensity median modified Z-score” value was -0.336 (inactive). In the case of `Nc1c(Br)cc(Br)cc1CNC1CCC(O)CC1` (stereo not drawn) [euspeclibcmpd1118], the “Srxn1-GFP intensity median modified Z-score” value is reported as -0.575 (inactive). In the case of `CN1CCN2c3ccccc3Cc3ccccc3C2C1` (stereo not drawn) [euspeclibcmpd961], the “Srxn1-GFP intensity median modified Z-score” value is reported as 0.112 (inactive). In the case of `CC1(O)CCOC(=O)C1` (stereo not drawn) [euspeclibcmpd1666], the “Srxn1-GFP intensity median modified Z-score” value is reported as -0.384 (inactive). `O=C(N/N=C/c1ccc([N+](=O)[O-])o1)c1ccc(Br)cc1` was tested, and the “Srxn1-GFP intensity median modified Z-score” value was 4.87 (active). For `CC1(C)O[C@@H]2[C@@H](CO[C@@]3(COS(N)(=O)=O)OC(C)(C)O[C@@H]23)O1` [euspeclibcmpd870], the “Srxn1-GFP intensity median modified Z-score” value was 0.206 (inactive). For `COC(=O)C(NC(=O)CCCCn1cnc2c(N)ncnc21)C(C)C` (stereo not drawn), the “Srxn1-GFP intensity median modified Z-score” value was 1.19 (inactive). For `CC(C)(/N=N/C(C)(C)C(=N)N)C(=N)N` [euspeclibcmpd1744], the “Srxn1-GFP intensity median modified Z-score” value was -0.295 (inactive). In the case of `Cc1cc(-c2ccc(N=Nc3ccc4c(S(=O)(=O)O)cc(S(=O)(=O)O)c(N)c4c3O)c(C)c2)ccc1N=Nc1ccc2c(S(=O)(=O)O)cc(S(=O)(=O)O)c(N)c2c1O` [euspeclibcmpd2073], the “Srxn1-GFP intensity median modified Z-score” value is reported as -1.03 (inactive). `Cc1cc(=NS(=O)(=O)c2ccc(N)cc2)[nH]o1` [euspeclibcmpd278] was tested, and the “Srxn1-GFP intensity median modified Z-score” value was -0.427 (inactive). `CC(CCC(=O)O)[C@H]1CCC2C3C(=O)C[C@@H]4CC(=O)CC[C@]4(C)C3CC(=O)[C@@]21C` (stereo partly drawn) [euspeclibcmpd357] was tested, and the “Srxn1-GFP intensity median modified Z-score” value was 0.217 (inactive). `Oc1oc(O)c2c1C1CCC2O1` [euspeclibcmpd1748] was tested, and the “Srxn1-GFP intensity median modified Z-score” value was 3 (active). With `COc1ccc2oc(-c3ccccc3OC)cc(=O)c2c1` [euspeclibcmpd1670] the “Srxn1-GFP intensity median modified Z-score” value was 3.62 (active). With `C#C[C@]1(O)CCC2C3CCc4cc(OC)ccc4C3CC[C@@]21C` (stereo partly drawn) [euspeclibcmpd184] the “Srxn1-GFP intensity median modified Z-score” value was 0.203 (inactive). With `Cc1cc(C)c2c(=O)c3c(oc2c1)C(=O)N(Cc1ccc(F)cc1)C3c1cccc(O)c1` (stereo not drawn) the “Srxn1-GFP intensity median modified Z-score” value was 1.43 (inactive). For `O=C(O)c1cc(=O)[nH]c(=O)[nH]1` [euspeclibcmpd1192], the “Srxn1-GFP intensity median modified Z-score” value was -0.551 (inactive). For `C[C@]12CCC3c4ccc(O)cc4CCC3C1CC[C@@H]2O` (stereo partly drawn) [euspeclibcmpd115], the “Srxn1-GFP intensity median modified Z-score” value was -0.23 (inactive). For `COc1c(O)c(C)c(C=CC(C)=CCC=C(C)CCC=C(C)CCC=C(C)CCC=C(C)CCC=C(C)CCC=C(C)CCC=C(C)CCC=C(C)CCC=C(C)C)c(O)c1OC` [euspeclibcmpd1853], the “Srxn1-GFP intensity median modified Z-score” value was -0.0742 (inactive). In the case of `N=C(N)c1ccc(N=NNc2ccc(C(=N)N)cc2)cc1` [euspeclibcmpd1093], the “Srxn1-GFP intensity median modified Z-score” value is reported as 0.338 (inactive). In the case of `C[C@]12CCC(=O)CC1=CC=C1C2CC[C@@]2(C)C1CC[C@@]21CCC(=O)O1` (stereo partly drawn) [euspeclibcmpd726], the “Srxn1-GFP intensity median modified Z-score” value is reported as 0.642 (inactive). `O=C(O)CS` [euspeclibcmpd2222] was tested, and the “Srxn1-GFP intensity median modified Z-score” value was -0.181 (inactive). `O=C(O)CC(O)(CC(=O)O)C(=O)O` [euspeclibcmpd2464] was tested, and the “Srxn1-GFP intensity median modified Z-score” value was -0.363 (inactive). With `CON=C1CN(c2nc3c(cc2F)c(=O)c(C(=O)O)cn3C2CC2)CC1CN` (stereo not drawn) [euspeclibcmpd871] the “Srxn1-GFP intensity median modified Z-score” value was -0.00523 (inactive). For `CN1C(=O)CC[C@H]1c1cccnc1` [euspeclibcmpd75], the “Srxn1-GFP intensity median modified Z-score” value was -0.303 (inactive). For `O=C(O)c1ccc[nH]c1=Nc1cccc(C(F)(F)F)c1` [euspeclibcmpd1074], the “Srxn1-GFP intensity median modified Z-score” value was -0.299 (inactive). `CC=C(C1=CC(=O)C(OC)=CC1=O)c1ccc(O)cc1` [euspeclibcmpd1636] was tested, and the “Srxn1-GFP intensity median modified Z-score” value was 0.385 (inactive). `COc1cc(O)c(C(C)=O)c(OC)c1` [euspeclibcmpd1575] was tested, and the “Srxn1-GFP intensity median modified Z-score” value was -0.474 (inactive). `N#C/C(=C\c1ccc(SC(F)(F)F)cc1)c1nnc2n1CCCCC2` was tested, and the “Srxn1-GFP intensity median modified Z-score” value was 2.21 (active). `O=C(O)C1=C(CCO)O[C@@H]2CC(=O)N12` [euspeclibcmpd2294] was tested, and the “Srxn1-GFP intensity median modified Z-score” value was 0.746 (inactive). In the case of `O=C(O)CC(O)(CC(=O)O)C(=O)O` [euspeclibcmpd2462], the “Srxn1-GFP intensity median modified Z-score” value is reported as 0.449 (inactive). With `Cc1nc2n(c(=O)c1CCN1CCC(c3noc4cc(F)ccc34)CC1)CCCC2` [euspeclibcmpd909] the “Srxn1-GFP intensity median modified Z-score” value was 0.484 (inactive). In the case of `O=C1/C(=C/c2cccs2)CSC/C1=C/c1cccs1`, the “Srxn1-GFP intensity median modified Z-score” value is reported as 13.2 (active). For `O=C(Oc1ccccc1C(=O)O)c1ccccc1O` [euspeclibcmpd2], the “Srxn1-GFP intensity median modified Z-score” value was -0.023 (inactive). `C[C@]12CCC3c4ccc(O)cc4CCC3C1C[C@@H](O)[C@@H]2O` (stereo partly drawn) [euspeclibcmpd2155] was tested, and the “Srxn1-GFP intensity median modified Z-score” value was -0.253 (inactive). With `COc1cc2c(cc1OC)C1C(=O)c3ccc4c(c3O[C@@H]1CO2)C=CC(C)(C)O4` (stereo partly drawn) [euspeclibcmpd1734] the “Srxn1-GFP intensity median modified Z-score” value was 12.7 (active). `CC(OC(=O)c1cc(Cl)ccc1O)C(=O)Nc1ccc([N+](=O)[O-])cc1Cl` (stereo not drawn) was tested, and the “Srxn1-GFP intensity median modified Z-score” value was 1.24 (inactive). In the case of `CC1(C)CC[C@]2(C)CC[C@]3(C)C(=CCC4[C@@]5(C)CC[C@H](O)C(C)(C)C5CC[C@]43C)C2C1` (stereo partly drawn) [euspeclibcmpd1345], the “Srxn1-GFP intensity median modified Z-score” value is reported as 1.93 (inactive). `O=c1[nH]c(=O)n([C@H]2C[C@H](O)C(CO)O2)cc1I` (stereo partly drawn) [euspeclibcmpd2208] was tested, and the “Srxn1-GFP intensity median modified Z-score” value was 0 (inactive). `COc1ccc2c(c1)OC[C@@H](Cc1ccc(OC)c(OC)c1)[C@@H]2O` [euspeclibcmpd2183] was tested, and the “Srxn1-GFP intensity median modified Z-score” value was 1.04 (inactive). `CCN(CC)CCCC(C)N=c1cc[nH]c2cc(Cl)ccc12` (stereo not drawn) [euspeclibcmpd325] was tested, and the “Srxn1-GFP intensity median modified Z-score” value was -0.157 (inactive). `O=c1cc(-c2ccccc2)oc2cccc(O)c12` [euspeclibcmpd2071] was tested, and the “Srxn1-GFP intensity median modified Z-score” value was -0.0825 (inactive). In the case of `Oc1c(C2=CC[C@@H](c3ccc(Cl)cc3)CC2)c(O)c2ccccc2c1O` [euspeclibcmpd664], the “Srxn1-GFP intensity median modified Z-score” value is reported as 37.9 (active). In the case of `CC1(C)O[C@@H]2CC3C4CC=C5CC(=O)C=C[C@]5(C)C4[C@@H](O)C[C@]3(C)[C@]2(C(=O)CO)O1` (stereo partly drawn) [euspeclibcmpd859], the “Srxn1-GFP intensity median modified Z-score” value is reported as -0.247 (inactive). In the case of `O=C1[O][Bi]([OH])[O]c2ccccc21` [euspeclibcmpd2458], the “Srxn1-GFP intensity median modified Z-score” value is reported as 0.155 (inactive). In the case of `CCN(CC)CCOC(=O)C(Cc1cccc2ccccc12)CC1CCCO1` (stereo not drawn) [euspeclibcmpd577], the “Srxn1-GFP intensity median modified Z-score” value is reported as 3.61 (active). `CN1CCN(CCCN2c3ccccc3Sc3ccc(Cl)cc32)CC1` [euspeclibcmpd249] was tested, and the “Srxn1-GFP intensity median modified Z-score” value was 3.78 (active). With `CN1C/C(=C/c2cccs2)C(=O)/C(=C/c2cccs2)C1` the “Srxn1-GFP intensity median modified Z-score” value was 1.25 (inactive). With `CC(C)=CCc1c2c(c3occ(-c4ccc(O)c(O)c4)c(=O)c3c1O)C=CC(C)(C)O2` [euspeclibcmpd1728] the “Srxn1-GFP intensity median modified Z-score” value was 156 (active). In the case of `Cc1onc(-c2ccccc2Cl)c1C(=O)NC1C(=O)N2C1SC(C)(C)C2C(=O)O` (stereo not drawn) [euspeclibcmpd2381], the “Srxn1-GFP intensity median modified Z-score” value is reported as -0.0695 (inactive). For `CN1CCN(CCCN2c3ccccc3Sc3ccc(C(F)(F)F)cc32)CC1` [euspeclibcmpd306], the “Srxn1-GFP intensity median modified Z-score” value was 0.328 (inactive). With `CC(=O)OC1(C(C)=O)CCC2C3=CC(Cl)=C4CC(=O)C5CC5C4(C)C3CCC21C` (stereo not drawn) [euspeclibcmpd1971] the “Srxn1-GFP intensity median modified Z-score” value was -0.163 (inactive).
